Consider eight molecules from PubChem BioAssay (NCI).

The panel holds about 83,000 compounds, 20% with a hit somewhere; the sample as a whole holds those more often.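 A percent growth of 40 corresponds to 60% growth inhibition; 0 means no net growth; -100 means all cells died. Active threshold: below 10.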 Unmarked numbers belong to inactive results. The source made the active and inactive calls.

Among the test systems are SR leukemia; RPMI-8226 leukemia; OVCAR-8 ovarian; OVCAR-5 ovarian; OVCAR-4 ovarian; SK-OV-3 ovarian; IGROV1 ovarian; OVCAR-3 ovarian; HS 578T breast; NCI/ADR-RES ovarian; T-47D breast; BT-549 breast; MDA-MB-435 melanoma; SW-620 colon; MCF7 breast; HCT-116 colon; HCC-2998 colon; KM12 colon.
Common to all, as to experiment: NCI-60 one-dose screen, 48 h (100 = growth as untreated, 0 = no growth, -100 = all killed)
Conditions in all cases: 10 µM unless noted

For `CC(O)Cc1c[nH]c(=O)[nH]c1=O` (centres undefined), the growth is 93.8% in the assay with SR leukemia; 117% in the assay on RPMI-8226 leukemia; 92% in the assay with OVCAR-8 ovarian; 109% in the assay with OVCAR-5 ovarian; 115% in the assay on OVCAR-4 ovarian; 29.3% in the assay on SK-OV-3 ovarian. Besides, the growth in the assay with IGROV1 ovarian is 116%; in the assay on OVCAR-3 ovarian, 99%; with HS 578T breast it was 103%; with NCI/ADR-RES ovarian, 104%; in the assay with T-47D breast, -19.1% (active); with BT-549 breast it was 105%. Further, the growth is 103% in the assay with MDA-MB-435 melanoma; 94.9% in the assay with SW-620 colon; 88.9% in the assay on MCF7 breast; 97.2% in the assay with HCT-116 colon; 119% in the assay on HCC-2998 colon; 95.6% in the assay on KM12 colon.

As for `S=c1ccnc[nH]1`, the growth in the assay with SR leukemia was 131%; in the assay on RPMI-8226 leukemia, 110%; in the assay with OVCAR-8 ovarian it was 100%; in the assay with OVCAR-5 ovarian it was 101%; with OVCAR-4 ovarian, 117%; in the assay with SK-OV-3 ovarian it was 113%. The growth with IGROV1 ovarian was 110%; in the assay with OVCAR-3 ovarian it was 111%; with HS 578T breast it was 113%; in the assay with NCI/ADR-RES ovarian, 100%; in the assay on T-47D breast, 125%; in the assay with BT-549 breast it was 106%. For the same molecule, the growth in the assay with MDA-MB-435 melanoma was 113%; in the assay with SW-620 colon, 108%; in the assay on MCF7 breast, 107%; in the assay on HCT-116 colon it was 96.8%; in the assay on HCC-2998 colon it was 104%; with KM12 colon, 109%.

For the molecule `COCCn1cc(-c2csc(-c3c[nH]c4ccccc34)n2)c2cccnc21`, the growth is 8.15% (active) in the assay with SR leukemia; 43.8% with RPMI-8226 leukemia; 38.6% in the assay with OVCAR-8 ovarian; 75.7% in the assay on OVCAR-5 ovarian; 44.3% with OVCAR-4 ovarian; 49.5% with SK-OV-3 ovarian. For the same molecule, the growth in the assay on IGROV1 ovarian was 41.8%; in the assay with OVCAR-3 ovarian it was 20.7%; with HS 578T breast, 57.4%; in the assay on NCI/ADR-RES ovarian, 12.7%; with T-47D breast, 3.06% (active); in the assay on BT-549 breast, 21.8%. Besides, the growth in the assay on MDA-MB-435 melanoma was 2.9% (active); with SW-620 colon, 30.7%; in the assay with MCF7 breast it was 9.88% (active); with HCT-116 colon, 16.6%; in the assay with HCC-2998 colon it was 42.1%; in the assay on KM12 colon it was 15.6%.

Turning to `O=S(=O)(Nc1cc(F)cc(F)c1)c1ccc(-c2cnc(C3CC3)o2)cc1`, the growth is 16.2% in the assay on SR leukemia; 26.5% with RPMI-8226 leukemia; 49.6% with OVCAR-8 ovarian; 71% with OVCAR-5 ovarian; 67.8% with OVCAR-4 ovarian; 60.2% in the assay on SK-OV-3 ovarian. The growth was 34.3% in the assay with IGROV1 ovarian; 2.74% (active) in the assay on OVCAR-3 ovarian; 14.4% in the assay with HS 578T breast; 26.4% in the assay on NCI/ADR-RES ovarian; 29.8% in the assay on T-47D breast; 36.1% in the assay on BT-549 breast. The growth in the assay on MDA-MB-435 melanoma was -23.6% (active); in the assay on SW-620 colon it was 17.2%; with MCF7 breast, 14.3%; in the assay on HCT-116 colon, 19.1%; with HCC-2998 colon it was 67.3%; in the assay on KM12 colon, 19.2%.

In the case of `COc1cc(/C=C/C(=O)c2cccc(-n3cc(-c4ccc(Cl)cc4)[nH]c3=O)c2)ccc1O`, the growth with SR leukemia is 33%; in the assay with RPMI-8226 leukemia, 5.06% (active); with OVCAR-8 ovarian, 46.5%; in the assay on OVCAR-5 ovarian it was 91.4%; in the assay on OVCAR-4 ovarian, 57%; in the assay on SK-OV-3 ovarian it was 97.9%. Besides, the growth with IGROV1 ovarian is -10.6% (active); in the assay with OVCAR-3 ovarian it was 3.36% (active); in the assay on HS 578T breast it was 76.5%; in the assay on NCI/ADR-RES ovarian it was 35.4%; with T-47D breast, 62.2%; in the assay with BT-549 breast, 26.3%. For the same molecule, the growth is 21.4% in the assay with MDA-MB-435 melanoma; 16% with SW-620 colon; 9.8% (active) with MCF7 breast; 21.5% in the assay on HCT-116 colon; 66.8% in the assay on HCC-2998 colon; 6.79% (active) with KM12 colon.

As to `CCCCC#Cc1c(I)n(C2OC(CO[Si](C)(C)C(C)(C)C)C3OC(C)(C)OC32)c(=O)n(C(=O)c2ccccc2)c1=O` (centres undefined), the growth with SR leukemia was 5.85% (active); in the assay with RPMI-8226 leukemia, -55.2% (active); in the assay with OVCAR-8 ovarian, 48.8%; in the assay with OVCAR-5 ovarian, 87.2%; in the assay with OVCAR-4 ovarian, 82.6%; with SK-OV-3 ovarian, 106%. The growth with IGROV1 ovarian was 27.4%; with OVCAR-3 ovarian, -59.7% (active); in the assay on HS 578T breast, 12%; in the assay on NCI/ADR-RES ovarian it was 74%; in the assay on T-47D breast, -10.1% (active); in the assay on BT-549 breast, 27.5%. For the same molecule, the growth was 44.8% in the assay with MDA-MB-435 melanoma; -49.2% (active) in the assay on SW-620 colon; 28.9% in the assay with MCF7 breast; 14.7% in the assay on HCT-116 colon; -9.34% (active) in the assay on HCC-2998 colon; 71.7% in the assay on KM12 colon.

Consider `C=C1C(=O)O[C@@H]2C3C(=C(C)CC[C@@H]12)CC1O[C@]13C` (some centres undefined), for which the growth was 38.4% [6.75 µM] with SR leukemia; 43.8% [6.75 µM] with RPMI-8226 leukemia; 83.5% [6.75 µM] in the assay with OVCAR-8 ovarian; 108% [6.75 µM] with OVCAR-5 ovarian; 93.4% [6.75 µM] in the assay on OVCAR-4 ovarian; 118% [6.75 µM] in the assay on SK-OV-3 ovarian. In addition, the growth with IGROV1 ovarian was 99.4% [6.75 µM]; with OVCAR-3 ovarian it was 75.8% [6.75 µM]; in the assay on HS 578T breast, 90.4% [6.75 µM]; in the assay with NCI/ADR-RES ovarian, 98.1% [6.75 µM]; with T-47D breast it was 56.8% [6.75 µM]; with BT-549 breast, 76.3% [6.75 µM]. Besides, the growth was 75.5% [6.75 µM] in the assay with MDA-MB-435 melanoma; 71.8% [6.75 µM] with SW-620 colon; 44.2% [6.75 µM] in the assay on MCF7 breast; 46.1% [6.75 µM] in the assay on HCT-116 colon; 108% [6.75 µM] in the assay with HCC-2998 colon; 102% [6.75 µM] in the assay on KM12 colon.

In the case of `Fc1cccc(-c2nc(-c3c[nH]c4ncccc34)cs2)c1`, the growth was 84.3% [100 µM] in the assay with SR leukemia; 68.4% [100 µM] with RPMI-8226 leukemia; 45.3% [100 µM] in the assay with OVCAR-8 ovarian; 74.9% [100 µM] in the assay on OVCAR-5 ovarian; 9.43% [100 µM] (active) in the assay with OVCAR-4 ovarian; 55.9% [100 µM] in the assay on SK-OV-3 ovarian. Besides, the growth in the assay on IGROV1 ovarian is 81.5% [100 µM]; in the assay with OVCAR-3 ovarian it was 36.1% [100 µM]; in the assay with HS 578T breast, 46.5% [100 µM]; in the assay with NCI/ADR-RES ovarian it was 48.1% [100 µM]; with T-47D breast, 40.5% [100 µM]; with BT-549 breast, 65.6% [100 µM]. Further, the growth in the assay on MDA-MB-435 melanoma was 50.4% [100 µM]; in the assay on SW-620 colon it was 56% [100 µM]; in the assay on MCF7 breast it was 44.6% [100 µM]; in the assay on HCT-116 colon, 33.8% [100 µM]; in the assay with HCC-2998 colon, 89% [100 µM]; in the assay with KM12 colon it was 56.6% [100 µM].
